Compound activity as filed in PubChem.
Rows were chosen to be rich in hits. Some 2.9% of all compounds tested hit in one or more screens of this group.
KDM5B inhibitor: Primary screen for KDM5B Histone Demethylases FDH-coupled qHTS. KDM5B demethylase, FDH-coupled NADH fluorescence (FDH is formaldehyde dehydrogenase). 2.6% of 220,000 active. Lysine-specific demethylase 5B (Homo sapiens), Q9UGL1. Potency, µM (highest dose often 57.7 µM), actives largely listed as inhibitors; also: nearly all actives have a fitted effect of over 70% in size
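qHTS format, multiple compound concentrations. Buffer 50 mM HEPES pH 7.5/0.01% Tween-20; 200 nM KDM5BΔAP final; 10 min compound preincubation; substrate-mix levels 12.5 µM peptide, 25 µM α-KG, 0.25 mM NAD⁺; 30 min RT; ΔRFU.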
IP6K1 inh: Primary qHTS assay for small molecule inhibitors of Inositol hexaphosphate kinase 1 (IP6K1). Inositol hexakisphosphate kinase 1 (Homo sapiens), Q92551. IP6K1 kinase, ADP-Glo luminescence, 2 h; hits give low values. activity change, % (series mostly up to about 58 µM). 0.81% of 140,000 active; in the data active = activity change below about -25%
Target sequence (Q92551 whole entry, looked up): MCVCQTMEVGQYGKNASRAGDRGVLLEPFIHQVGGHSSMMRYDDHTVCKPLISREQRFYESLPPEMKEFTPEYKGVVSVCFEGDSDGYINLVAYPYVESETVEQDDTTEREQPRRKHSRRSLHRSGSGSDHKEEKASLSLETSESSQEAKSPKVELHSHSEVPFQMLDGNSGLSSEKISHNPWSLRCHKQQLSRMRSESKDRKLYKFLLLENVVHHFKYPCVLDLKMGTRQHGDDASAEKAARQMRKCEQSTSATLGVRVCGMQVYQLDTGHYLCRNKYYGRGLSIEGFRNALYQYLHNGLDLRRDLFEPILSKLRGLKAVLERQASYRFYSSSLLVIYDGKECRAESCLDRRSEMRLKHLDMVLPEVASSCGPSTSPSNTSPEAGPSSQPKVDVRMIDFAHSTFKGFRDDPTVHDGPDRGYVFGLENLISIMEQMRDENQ
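ADP-Glo luminescence measures ADP made by human IP6K1 during a 2 h RT reaction with ATP/IP6 (mix at 1.3 mM/130 uM); top library doses 57.5 and 19.1 uM final.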
SNCA viab count: GF-AFC viability counterscreen for inhibitors of alpha-synuclein gene (SNCA) expression; HEK-293-SNCA-luc viability, GF-AFC fluorescence, 24 h; Potency, µM (highest dose often 57.1 µM), most hits filed as cytotoxic; 0.12% of 150,000 active; AID 1671193, 2021; also: nearly all actives have a fitted effect of over 30% in size
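Cytotoxicity counterscreen: after 24 h compound treatment of genome-edited SNCA-luciferase HEK-293 cells, live-cell protease substrate GF-AFC read by fluorescence after 30 min; activity scaled between DMSO (0%) and medium-only (-100%), curves Hill-fitted.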
SNCA expr inhib: Primary qHTS assay for inhibitors of alpha-synuclein gene (SNCA) expression | HEK-293 SNCA-luciferase knock-in, luminescence, 24 h | Potency, µM (highest dose often 57.2 µM), most hits filed as inhibitors | 0.17% of 140,000 active | AID 1671194, 2021; also: nearly all actives have a fitted effect of over 45% in size
Hits are given with their value; n = inactive; u = inconclusive; x = no result shown. Unless noted, calls follow the shape of the dose curve; as a rule, active = well fitted curve in the direction sought with a large enough effect; inconclusive = small, poorly fitted or top-dose-only effect, or another doubt; inactive = no such curve, though single readings can be large; an effect the other way counts as inactive or inconclusive.

SMILES | KDM5B inhibitor | IP6K1 inh | SNCA viab count | SNCA expr inhib
O=C(NC1CC1)C1(c2ccc(Br)cc2)CCCC1 | n | x | x | x
COc1ccc(Nc2ccc3c(n2)CN(Cc2ccc(C(F)(F)F)cc2)C(=O)CO3)cn1 | 11µM | n | n | u
Cc1ccc(F)c(OC2(C(=O)O)CCN(c3cnc4ccccc4n3)CC2)c1 | 20µM | n | n | n
CC(C)Sc1ncc(Cl)c(C(=O)Nc2ccc(S(=O)(=O)N(C)c3ccccc3)cc2)n1 | u | n | n | n
COCCN1C(=O)c2ccccc2C(C(=O)NCc2ccccc2OC)C12CCCC2 (centres undefined) | 18µM | n | n | n
Cc1cc(C)c(CNC(=O)c2cc(-c3ccccc3O)cc3c2OCCN3C(C)C)c(=O)[nH]1 | 25µM | n | n | n
CN1CCN(c2cc(=O)c3ccnc(-c4cccc(CO)c4)c3o2)CC1 | 28µM | n | n | n
COCCNC(=O)c1ccc2c(c1)N(C)C(CC(=O)NC1CCC1)CO2 (centres undefined) | 28µM | n | n | n
O=C1NCC2(CCCN(C(=O)c3cnc4c(O)cccn4c3=O)C2)O1 (centres undefined) | 31.6µM | n | n | n
Cc1ccc(CN2CC3ON=C(C(=O)O)C3C2)cc1 (centres undefined) | u | n | n | u
COc1ccccc1C(=O)NCc1nnc2cc(-c3nc(C(C)C)no3)ccn12 | 22µM | n | n | n
COc1cccc(-c2nc(SCc3cc(=O)c4cc(C)cc(C)c4[nH]3)n[nH]2)c1 | n | x | x | x
Cc1cnc(C2CCN(Cc3ccccc3)C2)n1Cc1ccccc1 (centres undefined) | x | n | n | u
Cc1ccc2c(C(=O)NCc3ccc(F)c(Cl)c3)cc(NC(=O)C(C)C)cc2n1 | u | n | n | n
N#Cc1ccc(OCCOC(=O)c2cccc(Cl)c2)cc1 | n | x | x | x
CC(C)C[C@@H]1N[C@H](C(=O)NC2CCC2)Cc2cn(CC3CC3)c3cccc1c23 | n | n | n | u
CCC(COC)NC(=O)c1c(C)noc1-c1cc(OC)c(OC)c(OC)c1 (centres undefined) | 28µM | n | n | n
O=C(N[C@H]1C[C@H]2C(=O)Nc3ccc(-c4cccs4)cc3C(=O)N2C1)c1ccccc1 | 31.6µM | n | n | u
Cc1cn2nc(C(=O)N3CCC(C)CC3)cc2c(N(C)Cc2ccccc2)n1 | 28.2µM | n | n | n
O=C(CCC[C@H]1NC[C@@H]2CC1CN(Cc1ccccc1)C2)NCCCc1ccccc1 | 7.08µM | n | n | n
C=CCOc1ccc(CNC2CC2)cc1 | n | x | x | x
COc1ccc(C(=O)NCc2nnc3ccc(-c4ccc(C)c(C)c4)nn23)cc1F | 32µM | n | u | u
Cc1noc(C)c1-c1cc(-c2ccc([S+](C)(=O)[O-])cc2)cn2cncc12 | 32µM | n | n | n
CCn1c(C2CCCN(Cc3c(C(=O)O)[nH]c4ccc(C)cc34)C2)n[nH]c1=O (centres undefined) | 28.2µM | n | n | n
O=C(O)C1CCc2nnc(C3CCCN([S+](=O)([O-])c4ccccc4)C3)n21 (centres undefined) | 56µM | n | n | n
SMILES | KDM5B inhibitor | IP6K1 inh | SNCA viab count | SNCA expr inhib
Cc1ccc(S(=O)(=O)c2nnn3c2nc(N2CCOCC2)c2ccccc23)cc1C | 79.4µM | n | n | n
CN1CC2(CCN(Cc3cccn3C)CC2)CC1C(=O)N1CCOCC1 (centres undefined) | 16µM | n | n | n
O=C(Cc1c[nH]c(=O)[nH]c1=O)NCc1cccnc1Oc1ccccc1F | n | n | n | n
O=C1CCCN1CC1CCN(C(=O)c2ccc(N3CCC(CO)C3)nc2)CC1 (centres undefined) | u | n | n | n
O=C(O)c1cnc(-c2cc(NCc3ccccn3)nc3[nH]ccc23)c(Cl)c1 | u | n | n | n
CCCOc1nccnc1NC1CCN(S(=O)(=O)CC)CC1 | 28.2µM | n | n | n
Cc1ccc(-c2ccc3nnc(CNC(=O)COc4ccccc4)n3n2)cc1C | 28µM | n | n | n
COc1cccc(CNC(=O)CNC(=O)c2cccc(-c3ccc(SC)cc3)c2)c1 | x | n | n | n
Cc1ccc(-c2csc3ncnc(Sc4nnc(CN5CCCC5)o4)c23)cc1 | n | x | x | x
CN(C)C[C@@H]1CN(c2ncccn2)C[C@H]1NC(=O)Cc1ccsc1 | 22µM | n | n | n
CC(C)CCn1nc(C(=O)Nc2nccs2)c2ccccc2c1=O | n | x | x | x
Nc1nnc(SCC(=O)Nc2ccccc2)s1 | u | n | n | n
CC(C)C(=O)N1Cc2ccccc2CC2(CCCN(CC3CCNC3)C2)C1 (centres undefined) | 35.5µM | n | n | n
COc1cccc(NC(=O)c2ccc3c(c2)NC(C)(COc2cccnc2)CO3)c1 (centres undefined) | u | n | u | n
CC(C)(C)c1ccc(C(=O)NC(Nc2ccc(I)cc2)C(Cl)(Cl)Cl)cc1 (centres undefined) | n | x | x | x
NC(=O)CO[C@@H]1CO[C@H]2[C@@H]1OC[C@@H]2NC(=O)Nc1ccccc1 | n | n | n | n
CC(C)c1noc(-c2cccn3c(CNC(=O)c4cccc(Cl)c4)nnc23)n1 | 22.4µM | n | n | n
COc1ccc(C(=O)NCc2nnc3ccc(-c4ccccc4)nn23)c(C)c1 | u | n | n | n
Cn1nccc1-c1ccc2ncn(-c3ccc(F)cc3F)c(=O)c2n1 | 40µM | n | n | n
O=C(c1nc(-c2cc(Cl)cc(Cl)c2)c2ccccn12)N1CCN(c2ncccn2)CC1 | n | n | n | n
COc1cccc(Nc2cc3c(cn2)NCCN(Cc2ccccc2)C3)c1 | 40µM | n | n | n
O=[S+]([O-])(c1ccc(Cl)cc1)c1nnn2c1nc(NCc1ccncc1)c1ccccc12 | 89.1µM | n | n | n
COc1ccc(-c2cc(-c3ccc4cn[nH]c4c3)cn3cncc23)cn1 | 10µM | n | n | u
CS(=O)(=O)N1CCC(OC2CCN(C(=O)NCc3ccco3)CC2)CC1 | n | n | n | n
CCC(=O)N1CCCCCCNC(=O)[C@@H]2C[C@@H](C(=O)N3CCN(c4ccccn4)CC3)C[C@@H]21 | 28µM | n | n | n
COCc1ccc2c(c1)c(OC(C)(C)C(=O)NCC1CCOCC1)nn2Cc1cccnc1 | n | n | n | n
CCOCCn1cc(C2CCN(S(=O)(=O)c3cccc(Cl)c3C)CC2)c2ccccc21 | 28µM | n | n | n
COc1ccc(C(=O)Nc2ccc3[nH]ccc3c2)cc1 | n | x | x | x
Cn1nnnc1C1CCCN(C(=O)C2CCCC2)C1 (centres undefined) | 28.2µM | n | n | n
